Records with an inconclusive call do not appear. The source made the active and inactive calls. Calls follow the shape of the dose curve; as a rule, active = well fitted curve in the direction sought with a large enough effect; inconclusive = small, poorly fitted or top-dose-only effect, or another doubt; inactive = no such curve, though single readings can be large; an effect the other way counts as inactive or inconclusive.
Columns and labels:
[1] = NS1 protein of Zika virus - qHTS assay to identify small molecule inhibitors in human HEK 293 cells (AID 1347053); also: series mostly up to about 46 µM; nearly all actives have a fitted effect of over 55% in size
Method in brief: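 HEK 293 cells, seeded 20 h at 37 C, were pretreated with compound 1 h, then infected with ZIKV MR766 (MOI = 0.5) for 24 h. NS1 was read by TR-FRET with two anti-NS1 antibodies, normalized to uninfected and infected wells.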

[2] = qHTS of pediatric cancer cell lines to identify multiple opportunities for drug repurposing: Primary screen for TC32 cells (AID 1347089); also: nearly all actives have a fitted effect of over 60% in size; also: potency is read from the fitted curve at half-maximal effect
Method in brief: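 qHTS, TC32, 48 h drug treatment, CellTiter-Glo luminescence as a proxy for metabolically active cells; primary top concentration 46 µM (MIPE 11-pt, NPC 8-pt); confirmatory 11-pt.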

[3] = qHTS of pediatric cancer cell lines to identify multiple opportunities for drug repurposing: Primary screen for DAOY cells (AID 1347090); also: nearly all actives have a fitted effect of over 55% in size; also: potency is read from the fitted curve at half-maximal effect
Method in brief: (§1)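 Eight- or eleven-point concentration series, 48 h treatment at 37 degrees C in growth media; readout CellTiter-Glo luminescence. Potency and efficacy were taken from the concentration-response curves.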

[4] = qHTS of pediatric cancer cell lines to identify multiple opportunities for drug repurposing: Primary screen for SJ-GBM2 cells (AID 1347091); also: potency is read from the fitted curve at half-maximal effect
Method in brief: as §1

[5] = qHTS of pediatric cancer cell lines to identify multiple opportunities for drug repurposing: Primary screen for A673 cells (AID 1347092); also: nearly all actives have a fitted effect of over 45% in size; also: potency is read from the fitted curve at half-maximal effect
Method in brief: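 Luminescence from CellTiter-Glo, taken after 15 min at room temperature, served as the proxy for metabolically active cells following 48 h treatment. Both potency and efficacy were taken from curves fitted to the titration data.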

[6] = qHTS of pediatric cancer cell lines to identify multiple opportunities for drug repurposing: Primary screen for BT-37 cells (AID 1347094); also: potency is read from the fitted curve at half-maximal effect
Method in brief: (§2)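 CRCs from 8- or 11-point titrations (lowest final 0.59 nM NPC, 0.78 nM MIPE). Cell viability: CellTiter-Glo after 48 h incubation, 15 min room-temperature development, luminescence imaging.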

[7] = qHTS of pediatric cancer cell lines to identify multiple opportunities for drug repurposing: Primary screen for NB-EBc1 cells (AID 1347095); also: potency is read from the fitted curve at half-maximal effect
Method in brief: as §2

[8] = qHTS of pediatric cancer cell lines to identify multiple opportunities for drug repurposing: Primary screen for Saos-2 cells (AID 1347097); also: nearly all actives have a fitted effect of over 40% in size; also: potency is read from the fitted curve at half-maximal effect
Method in brief: as §2

[9] = qHTS of pediatric cancer cell lines to identify multiple opportunities for drug repurposing: Primary screen for SK-N-SH cells (AID 1347098); also: nearly all actives have a fitted effect of over 65% in size; also: potency is read from the fitted curve at half-maximal effect
Method in brief: (§3)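 Cells (500-1,000/well) rested 5 h, then received compounds for 48 h; metabolically active cells were measured by CellTiter-Glo luminescence. Final concentrations spanned up to 46 µM (MIPE, 11-point) or 0.59 nM-46 µM (NPC, 8-point) in primary screens, 11-point in follow-ups.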

[10] = qHTS of pediatric cancer cell lines to identify multiple opportunities for drug repurposing: Primary screen for NB1643 cells (AID 1347099); also: nearly all actives have a fitted effect of over 50% in size; also: potency is read from the fitted curve at half-maximal effect
Method in brief: as §2

[11] = qHTS of pediatric cancer cell lines to identify multiple opportunities for drug repurposing: Primary screen for LAN-5 cells (AID 1347100); also: potency is read from the fitted curve at half-maximal effect
Method in brief: (§4)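 Cells (500-1,000/well) in growth media were settled 5 h at 37 degrees C, then given compounds for 48 h. Viability was read as CellTiter-Glo luminescence. Primary runs used MIPE at 11 points (0.78 nM-46 µM) and NPC at 8 points (0.59 nM-46 µM); follow-ups used 11 points.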

[12] = qHTS of pediatric cancer cell lines to identify multiple opportunities for drug repurposing: Primary screen for BT-12 cells (AID 1347101); also: nearly all actives have a fitted effect of over 25% in size; also: potency is read from the fitted curve at half-maximal effect
Method in brief: as §3

[13] = qHTS of pediatric cancer cell lines to identify multiple opportunities for drug repurposing: Primary screen for OHS-50 cells (AID 1347103); also: nearly all actives have a fitted effect of over 40% in size; also: potency is read from the fitted curve at half-maximal effect
Method in brief: as §3

[14] = qHTS of pediatric cancer cell lines to identify multiple opportunities for drug repurposing: Primary screen for U-2 OS cells (AID 1347096); also: nearly all actives have a fitted effect of over 50% in size; also: potency is read from the fitted curve at half-maximal effect
Method in brief: as §4

[15] = qHTS of pediatric cancer cell lines to identify multiple opportunities for drug repurposing: Primary screen for Rh18 cells (AID 1347102); also: nearly all actives have a fitted effect of over 65% in size; also: potency is read from the fitted curve at half-maximal effect
Method in brief: as §4

[16] = qHTS of pediatric cancer cell lines to identify multiple opportunities for drug repurposing: Primary screen for SK-N-MC cells (AID 1347093); also: potency is read from the fitted curve at half-maximal effect
Method in brief: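 Metabolically active cells were quantified by ATP-dependent luminescence (CellTiter-Glo, 15 min at room temperature) following 48 h treatment. Cells had been plated at 500-1,000 per well and settled for 5 h beforehand.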

Measured: Potency

Oc1c(Cl)cc(Cl)c(Cl)c1Cc1c(O)c(Cl)cc(Cl)c1Cl
active: [2] 7.45 µM | [3] 8.41 µM | [4] 4.22 µM | [5] 21.1 µM | [6] 9.78 µM | [7] 4.73 µM | [8] 5.96 µM | [9] 12.2 µM | [10] 5.96 µM | [11] 4.22 µM | [12] 13.8 µM | [13] 6.17 µM
inactive: [1]

O=C1OC2(c3ccccc31)c1cc(Br)c(O)c(Br)c1Oc1c2cc(Br)c(O)c1Br
not listed: [8] | [9] | [10] | [16]
inactive: all other assays above

CC(=O)O[C@]1(C(C)=O)CC[C@H]2[C@@H]3C=C(Cl)C4=CC(=O)CC[C@]4(C)[C@H]3CC[C@@]21C
not listed: [6] | [12] | [13] | [14] | [15] | [16]
inactive: all other assays above

N#C/C(=C1\SCC(c2ccccc2Cl)S1)n1ccnc1 (stereo not given)
not listed: [6] | [13] | [15] | [16]
inactive: all other assays above

N#CCC(=O)NN
not listed: [6] | [14] | [16]
inactive: all other assays above

C/C=C/C=N/NC(=O)c1ccncc1
not listed: [5] | [10]
inactive: all other assays above

CO[C@]12C[C@@H](COC(=O)c3cncc(Br)c3)CN(C)[C@@H]1Cc1cn(C)c3cccc2c13
not listed: [6] | [9] | [14] | [16]
inactive: all other assays above

COc1cc(C)nc(-n2nc(C)cc2OC)n1
not listed: [5] | [14]
inactive: all other assays above

CCCCC(CC)CN1CN(CC(CC)CCCC)CC(C)(N)C1 (stereo not given)
not listed: [8] | [12] | [13] | [16]
inactive: all other assays above

CC(=O)O[C@H]1C[C@@H]2CC[C@@H]3[C@H](CC[C@@]4(C)[C@H]3C[C@H]([N+]3(C)CCCCC3)[C@@H]4OC(C)=O)[C@@]2(C)C[C@@H]1N1CCCCC1
not listed: [10] | [15] | [16]
inactive: all other assays above

CCCCc1cc2ccccc2c(OCCN(C)C)n1
active: [13] 15.5 µM
not listed: [6] | [8] | [9] | [16]
inactive: all other assays above

N[C@H](C(=O)O)[C@@H](O)c1ccc(O)c(O)c1
inactive: [1] | [2] | [3] | [4] | [5] | [7] | [8] | [15] | [13]

C=C1c2cccc(O)c2C(O)=C2C(=O)[C@]3(O)C(O)=C(C(N)=O)C(=O)[C@@H](N(C)C)[C@@H]3[C@@H](O)[C@H]12
not listed: [5] | [9] | [12]
inactive: all other assays above

O=C1OC(CN2CCOCC2)CN1/N=C/c1ccc([N+](=O)[O-])o1 (stereo not given)
not listed: [5]
inactive: all other assays above

CN(CCCN1c2ccccc2CCc2ccccc21)CC(=O)c1ccc(Cl)cc1
not listed: [6] | [10] | [12] | [13] | [16]
inactive: all other assays above

CC(=C(CCOC(=O)C(C)C)SSC(CCOC(=O)C(C)C)=C(C)N(C=O)Cc1cnc(C)nc1N)N(C=O)Cc1cnc(C)nc1N
not listed: [14] | [15] | [16]
inactive: all other assays above

O=C(O)C(Cc1cc(I)c(O)c(I)c1)c1ccccc1 (stereo not given)
not listed: [9] | [15] | [16]
inactive: all other assays above

Cn1c(=O)c2[nH]c(Br)nc2n(C)c1=O
not listed: [10] | [15] | [16]
inactive: all other assays above

C[N+]1(CC2COC(c3ccccc3)(C3CCCCC3)O2)CCCCC1 (stereo not given)
not listed: [6] | [10] | [12] | [13] | [16]
inactive: all other assays above

Cc1cn([C@H]2C[C@H](F)[C@@H](CO)O2)c(=O)[nH]c1=O
not listed: [6] | [7] | [10] | [14] | [16]
inactive: all other assays above

CCCCC(CC)COC(=O)/C=C/c1ccc(OC)cc1 (stereo not given)
not listed: [5] | [10] | [13] | [14]
inactive: all other assays above

CCOCCn1c(N2CCCN(C)CC2)nc2ccccc21
not listed: [9] | [16]
inactive: all other assays above

Cc1c[nH]c2ccccc12
not listed: [7] | [16]
inactive: all other assays above

CCCCN=C(N)N=C(N)N
not listed: [5] | [12] | [13] | [15]
inactive: all other assays above

NC1CCN(c2nc3c(cc2F)c(=O)c(C(=O)O)cn3-c2ccc(F)cc2F)C1 (stereo not given)
not listed: [5]
inactive: all other assays above

C#C[C@]1(O)CC[C@H]2[C@@H]3CCC4=Cc5oncc5C[C@]4(C)[C@H]3CC[C@@]21C
inactive: [1] | [2] | [3] | [14] | [9]
active: [13] 24.6 µM

Cc1cc(-c2ccccc2)nnc1NCCN1CCOCC1
not listed: [2]
inactive: all other assays above

CCCCNc1ccc(C(=O)OCCOCCOCCOCCOCCOCCOCCOCCOCCOC)cc1
not listed: [5] | [6] | [12] | [13] | [14] | [16]
inactive: all other assays above

Nc1nc(N)c(-c2ccccc2)s1
not listed: [2]
inactive: all other assays above

CCc1oc2ccccc2c1C(=O)c1cc(I)c(O)c(I)c1
inactive: [1] | [2] | [5] | [6] | [14] | [9] | [11] | [12] | [15]

CC(C)n1c(/C=C/[C@@H](O)C[C@@H](O)CC(=O)O)c(-c2ccc(F)cc2)c2ccccc21
inactive: [1] | [11]
active: [2] 16.7 µM | [3] 1.33 µM | [5] 5.31 µM | [16] 15 µM | [6] 15.5 µM | [14] 6.68 µM | [8] 1.5 µM | [9] 3.44 µM | [10] 10.6 µM | [15] 7.5 µM | [13] 6.92 µM

CC(C)=CCOc1ccc(/C=C/C(=O)c2ccc(OCC=C(C)C)cc2OCC(=O)O)cc1
active: [10] 23.7 µM
inactive: [1] | [2] | [6] | [14] | [15]

COc1ccc(C(Cl)=C(c2ccc(OC)cc2)c2ccc(OC)cc2)cc1
inactive: [1] | [2] | [3] | [16] | [9] | [10] | [15]

O=C1[C@H](CC[C@H](O)c2ccc(F)cc2)[C@@H](c2ccc(O)cc2)N1c1ccc(F)cc1
not listed: [4] | [6] | [12] | [13] | [16]
inactive: all other assays above

From PubChem BioAssay (NCATS)
